Screen size: about 320,000 compounds; about 1,300 (0.41%) were called active. Another 3% or so got no clear call; they are omitted. The rule behind the calls is not given here. Only a sample is shown. Results with a measured potency or affinity are listed apart.
Test: growth inhibition of non-replicating M. tuberculosis (AID 488890);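 note: plate controls were DMSO cells for no effect and high antibiotic wells for full effect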
Conditions: Mycobacterium tuberculosis non-replicating, at 25 µM, stronger effect = higher value

| Structure (SMILES) | inhibition [%] |
| --- | --- |
| CCc1ccc(C(=O)NNC(=O)c2ccc3c(=O)n4c(nc3c2)CCC4)cc1 | -9.87 |
| Cc1cc(OC(C)C(=O)Nc2ccccc2C(=O)N2CCCC2)ccc1Cl (stereo not given) | 4.49 |
| O=C(/C=C/c1ccccc1)NCCc1ccccc1 | 1.5 |
| COc1ccc(N2CC(C(=O)OCC(=O)Nc3cccc(C)c3C)CC2=O)cc1 (stereo not given) | -1.13 |
| Cn1c(N)c(C(=O)CNC2CCCCC2)c(=O)n(C)c1=O | -15.1 |
| CCOC(=O)CNC(=O)CSc1nnc(C)c(=O)[nH]1 | -4.04 |
| Cc1cc(C)c(S(=O)(=O)c2ccccc2C)c(OCCN(C)C)n1 | 6.46 |
| O=C(N/N=C/c1ccco1)C1COc2ccccc2O1 (stereo not given) | 4.17 |
| CN(C)c1ccc(/C=N/NC(=O)C2COc3ccccc3O2)o1 (stereo not given) | 1.59 |
| CCCN1CCN(c2ccc([N+](=O)[O-])cc2C#N)CC1 | 2.83 |
| CC1CC(=O)C(C2c3ccccc3CCN2C(=O)CCl)C(=O)C1 (stereo not given) | 14.6 |
| CN1CCCC(OC(=O)c2ccccc2Br)C1 (stereo not given) | -1.81 |
| CCN1C(=O)CC(N2CCC(C(=O)N3CCCCCC3)CC2)C1=O (stereo not given) | 77 |
| O=C1CC(N2CCN(c3ccccc3O)CC2)C(=O)N1Cc1ccccc1 (stereo not given) | 72 |
| O=C(CC1C(=O)NCCN1Cc1cccc(Oc2ccccc2)c1)NCCc1ccncc1 (stereo not given) | 12.8 |
| Cc1cccc(NC(=O)c2c(O)c3ccccc3n(C)c2=O)c1 | 13.4 |
| COc1ccc(C(=O)OCC(=O)NC(=O)NC(C)C)cc1OC | -0.28 |
| CC(NC(=O)C1CCCO1)c1ccccc1 (stereo not given) | 17.7 |
| Cc1ccc(C(C)NC(=O)C2CCCO2)cc1C (stereo not given) | 16.5 |
| COc1cc2ccccc2cc1C(=O)N1CCCCC1 | 12 |
| COC(=O)C1=C(C)N(Cc2ccccc2)C(=NCc2cc(OC)c(OC)c(OC)c2)N[C@H]1c1cccc(F)c1 | 65.1 |
| COC(=O)C1=C(C)N(Cc2ccccc2)C(=NCc2ccc(OC)cc2)N[C@H]1c1cccc(F)c1 | 79.1 |
| C=CCn1c(O)c(/C=N/NC(=O)c2ccncc2)c(=O)[nH]c1=O | 58 |
| COc1ccccc1C(=O)CC(=O)c1ccccc1 | 52.4 |
| Cc1nc2ccccc2c(=O)n1-c1cc([N+](=O)[O-])cc([N+](=O)[O-])c1 | 19.9 |

| Structure (SMILES) | inhibition [%] |
| --- | --- |
| O=[N+]([O-])c1cnc2ccccc2c1 | -10.7 |
| O=c1c2ccccc2nc2ccccn12 | -2.46 |
| Nc1c(-c2cccc([N+](=O)[O-])c2)nc2ccccn12 | 6.84 |
| CCCOc1ccc(-c2nc(C#N)c(N3CCN(C)CC3)o2)cc1 | 30.2 |
| CCOc1ccc(CCNC(=O)COC(=O)CCC(=O)c2cccs2)cc1OCC | 11.4 |
| Cc1ccc(/C(=N\S(=O)(=O)c2ccc(Br)cc2)Nc2ccccc2C)cc1 | -11 |
| COc1ccc(NC(=O)CSCC(=O)NC2(C)CCS(=O)(=O)C2)cc1 (stereo not given) | -8.31 |
| CCn1ccnc1[C@@H]1C[C@H]2CN(Cc3ccccc3OC)C(=O)[C@]23CCCN13 | 29.3 |
| CCN(Cc1ccncc1)C(=S)Nc1ccccc1 | -19.8 |
| CCOC(=O)C(C)Oc1ccsc1C(=O)OC (stereo not given) | 53.8 |
| COc1cc(C=O)c(Cl)cc1OCC(N)=O | -0.64 |
| O=C(Nc1ccccc1N1CCCC1)c1cccnc1Cl | 7.22 |
| Cc1ccc(NC(=S)N2CCN(S(=O)(=O)c3ccccc3)CC2)cc1 | -12.6 |
| O=C(COc1ccc(F)cc1)N1CCCc2ccccc21 | 74.6 |
| Cc1ccc(OCC(=O)N2CCc3ccccc32)cc1 | 43 |
| CC(=O)NC(Cc1c[nH]c2ccccc12)C(=O)OCC(=O)Nc1cc(C)on1 (stereo not given) | -1.64 |
| O=C(O)c1ccc(Sc2nnnn2-c2ccccc2)c([N+](=O)[O-])c1 | 29.1 |
| Cn1nnnc1Sc1ccc(C(=O)O)cc1[N+](=O)[O-] | -12.4 |
| O=C(c1cc2n(n1)C(C(F)(F)F)CC(c1ccco1)N2)N1CCN(c2ccccn2)CC1 (stereo not given) | 8.02 |
| NC(N)=N/N=C/c1ccccc1 | 13.1 |
| CCN(Cc1ccccc1)c1ccc(/C=N/N2CCOCC2)cc1 | 12.8 |
| O=C1c2ccccc2NC(c2ccco2)N1NS(=O)(=O)c1ccccc1 (stereo not given) | 1.96 |
| O=[N+]([O-])c1ccc(Oc2ccc(-c3nnco3)cc2)c(Cl)c1 | -9.83 |
| O=C(CCc1nc(-c2ccccc2Cl)no1)NCc1ccco1 | 43.2 |
| CCNCCNc1ccc([N+](=O)[O-])c2cccnc12 | 79.3 |

| Structure (SMILES) | inhibition [%] |
| --- | --- |
| O=[N+]([O-])c1ccc(NCCO)c2ncccc12 | 9.39 |
| O=C(CCSc1nnc(-c2ccco2)o1)N1CCOCC1 | 75.9 |
| O=C(CCSc1nnc(-c2ccc(O)cc2)o1)N1CCOCC1 | 70.5 |
| O=C(CCSc1ccccc1)N1CCOCC1 | 14.3 |
| O=C(CCSc1ccccc1)N1CCN(c2ccccc2)CC1 | 10.9 |
| Cc1cc(OCC(=O)N[C@@H](Cc2c[nH]c3ccccc23)C(=O)O)c2c(C)c(C)c(=O)oc2c1 | 5.84 |
| O=C(CN1C(=O)C(=O)c2ccccc21)c1ccccc1 | 27 |
| COc1ccc(-n2c(-c3ccccc3)cc3c2CCCC3=O)cc1 | 17.2 |
| CCCCCCNc1nc(OC)nc(N2CC3CC(C2)c2cccc(=O)n2C3)n1 (stereo not given) | 3.85 |
| COc1ccc(O)cc1 | -8.51 |
| COc1ccc(-c2ccc(OC)cc2)cc1 | 10.9 |
| COC(=O)c1ccc(COc2ccc(/C=N/O)cc2)o1 | 29.5 |
| CCc1ccc(OCc2ccc(C(=O)OC)o2)cc1 | 72.2 |
| COc1ccc(-n2cnc3cc(C(=O)N4CCOCC4)ccc32)cc1 | -8.02 |
| O=C(NC(Cc1ccccc1)C(=O)O)NC12CC3CC(CC(C3)C1)C2 (stereo not given) | -6.43 |
| CCN(CC)CCn1c(=S)[nH]c2cc(C(=O)NCc3ccccc3Cl)ccc2c1=O | 35 |
| N#CC1=C(N)Oc2n[nH]c(-c3ccccc3)c2C1c1cccnc1 (stereo not given) | 9.98 |
| Cc1ccc(C2C(C#N)=C(N)Oc3n[nH]c(-c4cccnc4)c32)o1 (stereo not given) | -0.74 |
| O=C(OCC(=O)c1cccc2ccccc12)c1ccc(CO)cc1 | 60 |
| CCCN(CCC)c1nc2ccccc2n2c(C)nnc12 | 17.5 |
| O=C(N/N=C\c1c(O)ccc2ccccc12)c1ccc(Cn2cccn2)o1 | -4.74 |
| O=C(N/N=C\c1c(O)ccc2ccccc12)c1ccc(O)cc1 | 27.8 |
| CSc1cccc(CN2CCC(Oc3ccc(C(=O)N4CCCCC4)cc3)CC2)c1 | 64.2 |
| CCOC(=O)c1c(NC(=O)CSc2nc3cc(Cl)ccc3s2)sc(C(C)=O)c1C | 2.44 |
| Cc1ccc(/C=N/NC(=O)c2nnn(-c3nonc3N)c2CN(C)C)o1 | -3.62 |

— PubChem BioAssay AID488890 (Southern Research Specialized Biocontainment Screening …, 2010)
